Screens: PubChem BioAssay, National Center for Advancing Translational Sciences (NCATS)
ELG1 DNA repair – inhibitors of ELG1-dependent DNA repair in HEK293T cells; 2.3% of 330,000 active; HEK293T ELG1-luciferase reporter, luminescence, 16 h; DNA damage induced by 5-fluorouridine; AID 504467; Potency, µM (series often up to 46.1 µM), inactives show at the top dose activity change, negative = inhibition, hits mostly inhibitors; also: nearly all actives have a fitted effect of over 55% in size
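Reporter activity after DNA damage by 5-fluorouridine is monitored. Compound-treated cells incubate 16 hr at 37 °C, then ONE-Glo is added for 30 min before luminescence reading.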
ALOX12 inh – ALOX12 (human) lipoxygenase inhibition; P18054; purified 12hLO, xylenol orange hydroperoxide absorbance; Potency, µM (doses to about 108 µM), without a hit: top-dose activity change, negative = inhibition, hits mostly inhibitors; 1.1% of 580,000 active; AID 1671190
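Hydroperoxide product was detected by ferrous iron/xylenol orange as the 573 to 405 nm absorbance ratio. Arachidonic acid at 40 uM (final) was turned over for 30 min at room temperature by 150 nM human 12hLO, pH 7.0 Hepes buffer, after 15 min compound preincubation.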
DT40 TDP1 no CPT – qHTS for Inhibitors of human tyrosyl-DNA phosphodiesterase 1 (TDP1): qHTS in cells in absence of CPT. DT40 Tdp1-/- hTDP1 cells, no CPT, ATP luminescence, 48 h. AID 686978, 2013. 15% of 420,000 active. Potency, µM (doses to about 46.2 µM), for inactives: top-dose activity change, negative = growth inhibition, usual class: inhibitors; also: nearly all actives have a fitted effect of over 55% in size
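Readout: luminescence from CellTiter-Glo after 30 min in the dark at RT. Cells: DT40 Tdp1-/- with stable hTDP1, 400/well. Exposure: compounds alone, ≥48 hr, 37 °C.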
RORg inh – inhibitors of mouse ROR gamma transcriptional activity; P51450; Drosophila S2 Gal4-RORgamma UAS-luciferase reporter, 20 h; 5.4% of 310,000 active; AID 2551; Potency, µM (highest dose often 53.6 µM), for inactives: at the highest dose activity change, negative = inhibition, most hits filed as inhibitors; also: nearly all actives have a fitted effect of over 60% in size
Target sequence (P51450 whole entry, looked up, the tested form may be a part): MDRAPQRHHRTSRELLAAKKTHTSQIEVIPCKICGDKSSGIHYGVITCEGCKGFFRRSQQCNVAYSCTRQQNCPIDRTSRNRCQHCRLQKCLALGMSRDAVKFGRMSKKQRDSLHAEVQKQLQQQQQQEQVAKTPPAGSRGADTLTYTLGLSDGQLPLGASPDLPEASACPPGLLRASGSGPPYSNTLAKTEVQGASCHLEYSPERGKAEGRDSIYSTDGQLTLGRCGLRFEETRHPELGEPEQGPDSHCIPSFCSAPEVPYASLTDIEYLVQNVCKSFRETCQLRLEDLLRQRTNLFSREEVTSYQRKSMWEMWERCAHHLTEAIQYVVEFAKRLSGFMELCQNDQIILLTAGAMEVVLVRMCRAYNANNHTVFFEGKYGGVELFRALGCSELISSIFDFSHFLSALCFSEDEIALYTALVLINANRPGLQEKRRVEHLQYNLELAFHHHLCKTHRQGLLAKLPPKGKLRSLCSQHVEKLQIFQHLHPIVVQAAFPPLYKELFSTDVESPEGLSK
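Stably transfected Drosophila Schneider cells are the test system, with ROR gamma fused to Gal4 and luciferase under UAS control; luminescence is read after 20 hr of 700 uM copper sulfate induction at ambient temperature.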
VP16 counter – inhibits Gal4-VP16 luciferase reporter, ROR gamma counter-screen. AID 2546. 3.5% of 310,000 active. Potency, µM (series often up to 53.6 µM), inactives show top-dose activity, negative = inhibition, usual class: inhibitors. Drosophila S2 Gal4-VP16 UAS-luciferase, luminescence, 20 h;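 also: Gal4-VP16 expression switched on by copper sulfate through the metallothionein promoter; nearly all actives have a fitted effect of over 50% in size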
DT40 TDP1 CPT – DT40-hTDP1 cell growth loss with CPT | chicken DT40 Tdp1-/-;hTDP1 cells + 20 nM CPT, ATP luminescence, 48 h | Potency, µM (series often up to 46.2 µM), for inactives: at the highest dose activity change, negative = growth inhibition, actives largely listed as inhibitors | 12% of 420,000 active; also: nearly all actives have a fitted effect of over 55% in size
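Chicken DT40 Tdp1-/- cells complemented with human TDP1, 400 cells/well, exposed to compounds plus 20 nM camptothecin for at least 48 h at 37 C; viability read as ATP content by CellTiter-Glo luminescence.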
* marks the source's active call; other numbers are inactive results; ! = not confirmed by another sample; [ ] = another dose, or the depositor's remark. A selection: hits, their analogues and other compounds. The true share with any hit is near 15%. Calls follow the shape of the dose curve; as a rule, active = well fitted curve in the direction sought with a large enough effect; inconclusive = small, poorly fitted or top-dose-only effect, or another doubt; inactive = no such curve, though single readings can be large; an effect the other way counts as inactive or inconclusive. % is scaled to controls: 0 for no effect and ±100 for the full control effect; potency is read from the fitted curve at half-maximal effect.

Screening CCc1cc2c(cc1-c1csc(C/C(N)=N/O)n1)C(C)(C)CCC2(C)C returned ALOX12 inh -10.3%, DT40 TDP1 no CPT 18.4µM* and DT40 TDP1 CPT inconclusive.
COc1ccc(-c2ccc(OC)c(OC)c2OC)cc1 was read as ALOX12 inh 13.0%, DT40 TDP1 no CPT 5.17µM* and DT40 TDP1 CPT 14.6µM*.
COc1ccc(-c2cc([C@H]3CN4CC[C@H]3C[C@@H]4CN)n(C)n2)cc1OC was read as ALOX12 inh 101.2%[176 µM].
For CC(=O)N1c2ccc(S(=O)(=O)N3CCCC(C(=O)Nc4cc(C)cc(C)c4)C3)cc2CC1C (stereo unspecified) the results were ELG1 DNA repair inconclusive, ALOX12 inh -20.1%, DT40 TDP1 no CPT inconclusive, RORg inh 28.3%, VP16 counter -1.9% and DT40 TDP1 CPT inconclusive.
`CCOC(=O)[C@]12Cc3cc(C)ccc3[C@H]1N(C)C(=O)c1cc(OC)ccc12` gave ALOX12 inh 0.0%, DT40 TDP1 no CPT 23.1µM* and DT40 TDP1 CPT 20.6µM*.
Cc1ccc2c(CN3CC=C(c4ccccc4)CC3)cc(=O)oc2c1C was read as ELG1 DNA repair 12.4%, ALOX12 inh -18.9%, DT40 TDP1 no CPT 23.1µM*, RORg inh 0.7%, VP16 counter -6.7% and DT40 TDP1 CPT inconclusive.
`Cc1c(N=Cc2c(O)n(Cc3ccccc3)c(=O)[nH]c2=O)c(=O)n(-c2ccccc2)n1C` gave ELG1 DNA repair -3.9%, ALOX12 inh -0.9%, DT40 TDP1 no CPT -11.2%, RORg inh 33.2%, VP16 counter -16.6% and DT40 TDP1 CPT 1.8%.
For COc1cccc(-n2c(/C=C/c3ccccc3O)nc3ccccc3c2=O)c1 the results were ALOX12 inh -2.2%, DT40 TDP1 no CPT 25.9µM* and DT40 TDP1 CPT inconclusive.
COc1cc2c3cc1Oc1cc(ccc1O)C[C@@H]1c4c(cc(OC)c(O)c4Oc4ccc(cc4)C[C@H]3N(C)CC2)CCN1C was read as ELG1 DNA repair -8.5%, ALOX12 inh inconclusive, DT40 TDP1 no CPT 4.61µM*, RORg inh -33.3%, VP16 counter inconclusive and DT40 TDP1 CPT 4.11µM*.
O=C=NC1CCCCC1 was read as RORg inh 4.8% and VP16 counter -3.7%.
For O=C1C[C@@H](c2ccc(O)cc2)Oc2cc(O)cc(O)c21 the results were ELG1 DNA repair 21.4%, ALOX12 inh inconclusive, DT40 TDP1 no CPT -18.8%, RORg inh -13.9%, VP16 counter 2.6% and DT40 TDP1 CPT 1.7%.
For Cc1ccc(C(C)C)c(OCC(=O)N2CCN(Cc3nc4cc([N+](=O)[O-])ccc4n3C)CC2)c1 the results were ELG1 DNA repair 20.6µM*, ALOX12 inh 1.7%, DT40 TDP1 no CPT -3.5%, RORg inh 33.9%, VP16 counter -22.1% and DT40 TDP1 CPT 1.2%.
Screening O=C(NCCSc1c(-c2ccccc2)[nH]c2ccccc12)c1ccc(S(=O)(=O)N2CCOCC2)cc1 returned ALOX12 inh -2.5%, DT40 TDP1 no CPT 8.2µM* and DT40 TDP1 CPT 5.8µM*.
`COc1ccc(CNCCc2cccc(F)c2)c2ccccc12` gave ELG1 DNA repair -11.0%, RORg inh 2.0% and VP16 counter -8.8%.
CCn1c(=O)c(=O)[nH]c2cc(C(=O)N3C4CCC3CC4)ccc21 was read as ALOX12 inh 21.1%.
COc1cc(OC)c2c(C)c(CC(=O)N3CCN(CCc4ccccn4)CC3)c(=O)oc2c1 was read as ALOX12 inh -3.6%.
`Oc1cccc(Nc2ncnc3sc4c(c23)CCCC4)c1` gave ALOX12 inh inconclusive, DT40 TDP1 no CPT 14.6µM* and DT40 TDP1 CPT 16.4µM*.
For C#C[C@H]1CN2CC[C@H]1C[C@@H]2CNC(=O)COc1ccccc1 the results were ALOX12 inh 27.8%[176 µM].
For O=C(c1cc(Br)c[nH]1)C(Cl)(Cl)Cl the results were ALOX12 inh -19.2%.
`O=C1CS(=O)C2(CCNCC2)N1c1ccccc1` (stereo unspecified) gave ALOX12 inh 61.6%.
For C[C@@H]1CNC(=O)c2c(C(=O)Nc3ccc(CNC(=O)OC(C)(C)C)cc3)ncn21 the results were ALOX12 inh 9.9%, DT40 TDP1 no CPT 9.2µM* and DT40 TDP1 CPT 23.1µM*.
Screening O=C1NC(=O)C(=Cc2csc3ccccc23)C(=O)N1 returned ELG1 DNA repair 20.2%, ALOX12 inh 39.8µM*, DT40 TDP1 no CPT 18.4µM*, RORg inh 39.6%, VP16 counter 5.4% and DT40 TDP1 CPT 16.4µM*.
For COC(=O)[C@@H]1N=C(c2ccc(OC)cc2)O[C@]12C(=O)N(C)c1cccc(Cl)c12 the results were ALOX12 inh -2.4%, DT40 TDP1 no CPT -19.4% and DT40 TDP1 CPT 9.1%.
For CCOP(=O)(OCC)C(NC(=O)c1ccc(C)cc1)=C(Cl)Cl the results were ELG1 DNA repair inconclusive, ALOX12 inh 1.6%, DT40 TDP1 no CPT -3.0%, RORg inh -13.0%, VP16 counter 1.5% and DT40 TDP1 CPT 1.9%.
CCOc1ccc(N=Cc2c(O)n(CCc3ccc(OC)c(OC)c3)c(=O)[nH]c2=O)cc1 was read as ELG1 DNA repair -12.8%, ALOX12 inh inconclusive, DT40 TDP1 no CPT 16.4µM*, RORg inh -0.5%, VP16 counter -2.4% and DT40 TDP1 CPT inconclusive.
Screening COc1ccc(-n2nc(C)c3c2NC(=O)CSC3c2cccc(O)c2)cc1 (stereo unspecified) returned ALOX12 inh -63.9%.
`COc1cc2c(cc1OCC1CCCC1)N([S+](=O)([O-])c1cccc(C(F)(F)F)c1)CC21CCN(CC(=O)O)CC1` gave ALOX12 inh 68.4%.
For O=C1NC(=O)C(CCc2ccncc2)(CCc2ccccn2)C(=O)N1c1ccc(Br)cc1 (stereo unspecified) the results were ELG1 DNA repair 1.7%, ALOX12 inh 10.6%, DT40 TDP1 no CPT 9.2µM*, RORg inh 0.0%, VP16 counter 1.6% and DT40 TDP1 CPT 10.3µM*.
For CCC(=O)[C@@H](C)[C@@H](O)[C@H](C)C[C@@H](C)C1OC(=O)C[C@@]2(O)CC=C(C)C(O2)C(C)=CCCC[C@H](O[C@H]2C[C@@H](OC(N)=O)[C@H](O)[C@@H](C)O2)C=C[C@H](C)C[C@H]1C (stereo partly specified) the results were ALOX12 inh 13.4%, DT40 TDP1 no CPT 0.517µM* and DT40 TDP1 CPT 0.461µM*.
